Screening results as filed in PubChem.
Shown is part of a subset that was picked to be rich in hits.
VCAM1 TNFa pot: enhances TNF alpha induced VCAM1 expression in HUVEC | HUVEC TNFa-stimulated VCAM-1 immunofluorescence, high-content imaging; scaled per plate to unstimulated/TNFa-only wells | activation, % at 2 µM | 0.19% of 93,000 active | AID 808;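 active means activation above the screen mean plus 3 SD, with well images confirming the hit on visual review, cut at about 28% in these data, passing the limit was not always enough; inconclusive means activation above that limit but images do not confirm it; inactive means activation not above that limit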;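 further: signal is the number of cytoplasmic VCAM-1 stained grains per positive cell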
VCAM1 pot conf: potentiators of TNFa-induced VCAM1 expression, confirmation, imaging, HUVEC, triplicate retest. shares compounds with VCAM1 TNFa pot. HUVEC TNFa-stimulated VCAM-1 immunofluorescence imaging. activation, % at 2 µM. 230 tested, under 10 active;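 active means activation above 30% in triplicate retests at 2 µM, then confirmed by visual review of the well images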
Numbers stand for hits.

For O=C(NC(NCCCN1CCOCC1)(C(F)(F)F)C(F)(F)F)C1CCCCC1 the results were VCAM1 TNFa pot inactive.
For Clc1cccc(OCCn2cncn2)c1Cl the results were VCAM1 TNFa pot inconclusive and VCAM1 pot conf inactive.
`O=c1c2ccccc2nc(/C=C/c2ccc([N+](=O)[O-])o2)n1CCCO` gave VCAM1 TNFa pot inactive.
For N#CC(/C(=N/S(=O)(=O)c1cccs1)c1ccccc1)c1nc2ccccc2[nH]1 (stereo not given) the results were VCAM1 TNFa pot inactive.
CC1CCN(C(=O)Cn2c(=O)n(CCc3ccccc3)c(=O)c3ccccc32)CC1 was read as VCAM1 TNFa pot inconclusive and VCAM1 pot conf inactive.
COc1ccccc1CC(=O)N1CCCc2ccccc21 was read as VCAM1 TNFa pot inactive.
Cn1c(CCNC(=O)c2ccco2)nc2cc(NC(=O)NC3CCCCC3)ccc21 was read as VCAM1 TNFa pot inactive.
O=C(Cn1c(=O)oc2ccccc21)NCc1ccco1 was read as VCAM1 TNFa pot inactive.
For CC(C)(C)NC(=O)C(=O)NNC(=O)C12CC3CC(CC(C3)C1)C2 the results were VCAM1 TNFa pot inactive.
Screening COc1ccc(CCN2C(=O)CC(Sc3ncccc3C(=O)O)C2=O)cc1OC (stereo not given) returned VCAM1 TNFa pot inactive.
CC1CC(C)CN(c2nc3c(c(=O)n(C)c(=O)n3C)n2C)C1 (stereo not given) was read as VCAM1 TNFa pot inactive.
`COc1ccc(C(=O)c2ccc(N3CCN(C4CC(=O)NC4=O)CC3)cc2)cc1F` (stereo not given) gave VCAM1 TNFa pot inactive.
`COc1ccc(C)cc1NC(=O)COC(=O)C1CC1` gave VCAM1 TNFa pot 56 and VCAM1 pot conf inactive.
`CC(C)(C)c1ccc(OCC(=O)N2CCN(C=O)CC2)cc1` gave VCAM1 TNFa pot 69 and VCAM1 pot conf inactive.
Screening CCOC(=O)Nc1ccc2c(c1)OCO2 returned VCAM1 TNFa pot inactive.
Screening CCOC(=O)c1cnc2nc(COc3ccccc3)[nH]n2c1=O returned VCAM1 TNFa pot inactive.
O=C(c1ccccc1-c1nc(-c2ccc(Cl)cc2)no1)N1CCCC1 was read as VCAM1 TNFa pot inactive.
Screening O=C(Nc1ccccc1)N1CCCc2ccccc21 returned VCAM1 TNFa pot inactive.
For CCOC(=O)c1nnn(CC(=O)N2N=C(c3cccc4ccccc34)CC2c2ccccc2)c1C(=O)OCC (stereo not given) the results were VCAM1 TNFa pot inactive.
Screening CN(c1ccccc1C(=O)NCc1ccccn1)S(C)(=O)=O returned VCAM1 TNFa pot inactive.
For CCCCS(=O)CC(O)COCC (stereo not given) the results were VCAM1 TNFa pot inactive.
CCOC(=O)c1c(-c2cccs2)csc1NC(=O)CCCC(=O)O was read as VCAM1 TNFa pot inactive.
Screening CCCOC(=O)C1C2C=C[C@]3(CN(CCc4ccccc4)C(=O)[C@H]13)O2 (stereo not given in full) returned VCAM1 TNFa pot inactive.
For O=C(Cc1ccc(Cl)cc1)Nc1ccccc1CO the results were VCAM1 TNFa pot inactive.
CCCNS(=O)(=O)c1ccc(NC(=O)c2ccccn2)cc1 was read as VCAM1 TNFa pot inactive.
`Cc1ccc(C(=O)Nc2c(-c3cccs3)c(=O)c3ccccc3n2C)cc1` gave VCAM1 TNFa pot inactive.
For Cc1ccc(-c2nc(C#N)c(NCCN3CCCCC3)o2)cc1 the results were VCAM1 TNFa pot 43.5 and VCAM1 pot conf inactive.
COC(=O)CCCC[C@@H]1SC[C@@H](NC(=O)OC)[C@@H]1NC(=O)OC was read as VCAM1 TNFa pot inactive.
Screening Cc1nnc(Nc2ccc3c(c2)ncn3C)c2ccccc12 returned VCAM1 TNFa pot inactive.
`O=C(Nc1cc(Cl)cc(Cl)c1)C1CCC(=O)N1Cc1ccccc1Cl` (stereo not given) gave VCAM1 TNFa pot inactive.
Screening O=C(Nc1ccc(-c2nc3cc(Cl)ccc3o2)cc1)C1CCCO1 (stereo not given) returned VCAM1 TNFa pot inactive.
For Cc1cc(NC(=O)C2CCN(S(=O)(=O)Cc3ccccc3)CC2)ccc1-n1cnnn1 the results were VCAM1 TNFa pot inactive.
For CC(C)(C)C(=O)Nc1ccccc1N1CCN(C(=O)c2ccc(Cl)cc2)CC1 the results were VCAM1 TNFa pot inactive.
For Fc1cccc(-c2nn[nH]n2)c1 the results were VCAM1 TNFa pot 31 and VCAM1 pot conf inactive.
`O=C1CC(c2ccc(F)cc2)C2=C(CCCC2=O)N1` (stereo not given) gave VCAM1 TNFa pot inactive.
Screening Cc1ccc(C(C)NC(=O)/C(C#N)=C\c2c(C)[nH]c3ccccc23)cc1 (stereo not given) returned VCAM1 TNFa pot 52 and VCAM1 pot conf inactive.
For Cc1ccccc1NC(=O)Cn1nc(C(F)(F)F)cc1C1CC1 the results were VCAM1 TNFa pot 54 and VCAM1 pot conf inactive.
For Cc1oc(C(=O)O)cc1COc1ccc2c3c(c(=O)oc2c1)CCC3 the results were VCAM1 TNFa pot inactive.
`COc1cc(NC(=O)NCCN2CCN(c3ccc(Cl)cc3)CC2)ccc1C` gave VCAM1 TNFa pot inactive.
CN(Cc1ccccc1)S(=O)(=O)c1ccc(NC(=S)NC(=O)C2CCCC2)cc1 was read as VCAM1 TNFa pot inactive.
CC(C)COC(=O)n1c(SCC(=O)N(C)C)nc2ccccc21 was read as VCAM1 TNFa pot inactive.
